Drawing on PubChem BioAssay (Tox21), this text covers Potency for 14 compounds.

SMILES strings stand for the structures. Results filed as inconclusive are left out. Calls of active or inactive are those of the source. The call rests on the fitted dose curve; in most records, active means well fitted curve in the direction sought with a large enough effect in the repeat runs; inconclusive means weak or mixed curves; inactive means no such curve, though single readings can be large; an effect the other way counts as inactive or inconclusive.

The nature of test [1]: qHTS assay to identify small molecule agonists of the RXR signaling pathway - cell viability counter screen (AID 1159529).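 Further: HEK 293T cells carrying an RXR-alpha UAS beta-lactamase reporter; nearly all actives have a fitted effect of over 50% in size.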 Conditions: RXR-alpha-bla HEK293T viability, CellTiter-Glo, 16 h; series mostly up to 76.8 µM. The method, boiled down:
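Tox21 10K compounds were tested for cytotoxicity against GeneBLAzer RXR-alpha HEK 293T cells grown in 2% charcoal-stripped FBS. Exposure lasted 16 hr at 37 C, 5% CO2; viability read by CellTiter-Glo luminescence.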

The nature of test [2]: qHTS assay to identify small molecule antagonists of the retinoid acid receptor (RAR) signaling pathway - cell viability counter screen (AID 1159551). Further: nearly all actives have a fitted effect of over 35% in size. Conditions: C3RL4 cells viability, ATP luminescence (CellTiter-Glo), 6 h; series mostly up to 92.4 µM. The method, boiled down: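 Cells (C3RL4) are plated, incubated overnight, dosed with compound in DMSO, then given retinol at 1 uM final. After 6 h at 37 C, CellTiter-Glo is added and luminescence read following 30 min at room temperature.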
Background: In qHTS, concentration-response curves come from the screen itself.

Test [3] is described as follows: qHTS assay to identify small molecule antagonists of the retinoic acid receptor (RAR) signaling pathway (AID 1159552; further: nearly all actives have a fitted effect of over 50% in size). The note with it: C3RL4 RARE luciferase reporter, retinol-stimulated, 6 h; series mostly up to 92.4 µM. The method, boiled down:
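Overnight-plated C3RL4 reporter cells get compound, then retinol to 1 uM final; plates sit 6 hr at 37 C, 5% CO2. A luciferase reagent is added and light output recorded after 30 min at room temperature.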

Test [4] can be described thus: qHTS assay to identify small molecule agonists of the retinoic acid receptor (RAR) signaling pathway (AID 1159553). Further: potency means the concentration at half of the fitted maximal effect. Conditions: C3RL4 RARE luciferase reporter, agonist, 6 h; activation: at 73.3 µM (top of the series) unless noted. The essentials:
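Seed C3RL4 reporter cells at 1,000 per well and incubate overnight at 37 C. Add compounds in DMSO, incubate 6 hr. Add luciferase reagent, wait 30 min at room temperature, read luminescence.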

The nature of test [5]: qHTS assay to identify small molecule antagonists of the estrogen related receptor (ERR) signaling pathway from Tox21 library - cell viability counter screen (AID 1224834). Further: nearly all actives have a fitted effect of over 30% in size. Further: potency means the concentration at half of the fitted maximal effect. The note with it: ERR reporter cells viability, CellTiter-Fluor, 17.5 h; series mostly up to 92.4 µM. The essentials:
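ERR cells, 2,000/well; 6 h settle at 37 C/5% CO2; pin-tool compound transfer in DMSO; 17.5 h at 37 C; CellTiter-Fluor, 30 min; fluorescence intensity.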

On to `O=C(O)c1cc(N=Nc2ccc([N+](=O)[O-])cc2)ccc1O`, for which the Potency entry in test [1], in test [2] and in test [3] was “inactive” throughout. The Potency is 6.73 µM (active) in test [4] and 47.7 µM (active) in test [5].
On to `C=CCn1c(=O)n(CC=C)c(=O)n(CC=C)c1=O`, for which the Potency entry in test [1], in test [2], in test [3], in test [4] and in test [5] was “inactive” in each case.
Take `O=C(O)Cc1ccc2c(c1)C(=O)c1ccccc1CO2`: the Potency entry in test [1], in test [2], in test [3] and in test [5] was “inactive” each time.
Consider `CCCCCCCC`, for which the Potency result in test [1], in test [2], in test [3] and in test [5] was “inactive” each time.
`CC(C)(C)C1CCC(=O)CC1`: the Potency result in test [1], in test [2], in test [3] and in test [5] was “inactive” throughout.
Turning to `Nc1ccc(Oc2ccc(Cl)cc2)cc1`, the Potency entry in test [1], in test [2], in test [3] and in test [5] was “inactive” in each case.
As for `CC(=O)c1ccc(C(C)=O)cc1`, the Potency entry in test [1], in test [2], in test [3], in test [4] and in test [5] was “inactive” throughout.
For the compound `CCC(CC)(CC(=O)Nc1cccc(/C=C/c2nc(C3CCC3)cs2)c1)C(=O)O`, the Potency result in test [1], in test [2], in test [3] and in test [5] was “inactive” in each case.
Take `COc1ccc(NC(=O)CC(C)=O)cc1`: the Potency entry in test [1], in test [2], in test [3] and in test [5] was “inactive” each time.
Turning to `CC(C)(c1cc(Br)c(OCC(Br)CBr)c(Br)c1)c1cc(Br)c(OCC(Br)CBr)c(Br)c1` (stereo unspecified), the Potency entry in test [1], in test [2], in test [3], in test [4] and in test [5] was “inactive” each time.
Take `COC(C)=O`: the Potency result in test [1], in test [2], in test [3], in test [4] and in test [5] was “inactive” in each case.
`O=C(/C=C/c1ccc(O)c(O)c1)O[C@@H](C(=O)O)[C@@H](OC(=O)/C=C/c1ccc(O)c(O)c1)C(=O)O`: the Potency result in test [1], in test [2] and in test [4] was “inactive” throughout.
For the compound `Sc1nc2ccccc2s1`, the Potency entry in test [1], in test [2], in test [3] and in test [5] was “inactive” in each case.
On to `Cc1ccc(N/N=c2\c(=O)cc/c(=N\Nc3ccc(S(=O)(=O)O)cc3)c2=O)c(C)c1`, for which the Potency result in test [1], in test [2], in test [3] and in test [4] was “inactive” in each case. Also, the Potency in test [5] was 30.6 µM (active).
